In all, about 1,200 compounds went through this assay and about 870 (72%) were called active. Another 3% or so got no clear call; they are omitted.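 How the source made its calls: active means every test run fits a falling curve whose half-maximal concentration is at most twice the top valid dose; inconclusive means runs disagree, or flat 30 to 70% inhibition, or poor fit; inactive means every run inactive: flat, rising or weaker potency.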 The set was probably picked from earlier hits. A selection follows. Results with a measured potency or affinity are listed apart.
assay: blockers of HIV-1 ZM109 envelope-driven cell-cell fusion – HeLa effector, CEM target cells, luciferase, cherry-pick, dose response (AID 652058); details: HeLa Env/CEM cell fusion, 16-24 h; series mostly up to 35 µM

Activity change, negative = inhibition, inactive:
CC(=O)OC1c2ccccc2C(=O)N1c1ccccc1C (stereo not given)
O=C(COC(=O)c1cccc(S(=O)(=O)N2CCOCC2)c1)NCc1ccccc1
Cc1ccc(S(=O)(=O)N(C)c2ccc(C(=O)N3CCN(Cc4ccc5c(c4)OCO5)CC3)cc2)cc1
c1ccc(CSc2nnc([C@@H]3CCCN3)o2)cc1
Cc1nnc(SC(=O)N2c3ccccc3Sc3ccccc32)s1
Cc1ccccc1-n1c(=O)c2ccccc2n2cnnc12
O=c1c2ccccc2nnn1CSc1nnc(COc2ccc(Cl)cc2)n1Cc1ccco1
O=C(CNC(=O)c1cccc(-n2cccc2)c1)Nc1ccccc1Br
Cc1ccc(S(=O)(=O)N[C@@H]2CC[C@H](CCNC(=O)c3ccccc3F)O[C@H]2CO)cc1
COc1cccc(S(=O)(=O)N[C@H]2CC[C@@H](CCN)O[C@@H]2CO)c1
O=C(NCC[C@@H]1CC[C@@H](NS(=O)(=O)c2ccccc2F)[C@@H](CO)O1)c1ccc(F)cc1
COc1ccccc1S(=O)(=O)N[C@H]1CC[C@H](CC(=O)N2CCN(C)CC2)O[C@H]1CO
COc1cc(-c2cc(OC)c(O)c(OC)c2)cc(OC)c1O
Cc1ccc(C2Oc3ccccc3C3=C2C(c2cccs2)n2ncnc2N3)cc1 (stereo not given)
O=C(NCCCN1CCc2ccccc2C1)Nc1ccc(Cl)cc1
O=C(CN1CCCN(Cc2ccc(F)cc2Cl)C1=O)NC1CCCCCCC1
CCN(CC)S(=O)(=O)c1cccc(S(=O)(=O)c2cccc(S(=O)(=O)N(CC)CC)c2)c1
CS(=O)(=O)N(Cc1ccc(Cl)cc1)c1ccc(C(=O)NCCC2=CCCCC2)cc1
CCCNC(=O)C[C@H]1C[C@H]2c3cc(NC(=O)Cc4ccncc4)ccc3O[C@H]2[C@H](CO)O1
COc1ccc2c3c([nH]c2c1)[C@H](CO)N(C(=O)Nc1cccc(F)c1)CC31CCN(S(=O)(=O)c2ccccc2)CC1
COc1ccc(S(=O)(=O)N[C@@H]2CC[C@@H](CC(=O)NCCc3ccncc3)O[C@@H]2CO)cc1
CCCCOc1ccc(S(=O)(=O)Nc2cccnc2)cc1
CC(=O)c1ccc(S(=O)(=O)N2CCN(c3nc4c(C)c(C)ccc4cc3C#N)CC2)cc1
O=C(Nc1nc2ccccc2[nH]1)c1ccccc1F
Cc1ccc(NC(=O)c2ccc(CN3CCc4ccccc4C3)cc2)cc1
Cc1ccc(NC(=O)c2ccc(OCC3CCCO3)cc2)cc1Cl (stereo not given)
O=C(Nc1ccc(Cl)cc1)Nc1cccc(C(=O)O)c1
O=C(COc1ccc(-n2cnnn2)cc1)Nc1ccc(F)c(F)c1
COC(=O)[C@H](Cc1ccccc1)NC(=O)Cn1cnc(C(=O)Nc2ccc(C)c(C)c2)n1
Cn1c(CN2CCCCC2)nc2cc(NC(=O)c3ccc(Cl)cc3)ccc21

— PubChem BioAssay AID652058 (Broad Institute, 2013)
